# Measured values reported in article PMC7862700, “An all-to-all approach to the identification of sequence-specific readers for epigenetic DNA modifications on cytosine”.
# Assays:
# Assay in all cases: DAPPL (digital affinity profiling via proximity ligation, sequencing); 10 mM Tris-HCl pH 7.5, 50 mM NaCl, 1 mM DTT, 4% glycerol, room temperature, 30 min; GST-TFs on glutathione beads, 16-mer random dsDNA library, 0.1% formaldehyde crosslink after washing; high values mean tight binding
# [1] = molecular target: T1, FEV (Homo sapiens, UniProt Q99581 1-238); conditions: protein: recombinant; tags: N-terminal GST; dsDNA, one strand shown
# T1 sequence: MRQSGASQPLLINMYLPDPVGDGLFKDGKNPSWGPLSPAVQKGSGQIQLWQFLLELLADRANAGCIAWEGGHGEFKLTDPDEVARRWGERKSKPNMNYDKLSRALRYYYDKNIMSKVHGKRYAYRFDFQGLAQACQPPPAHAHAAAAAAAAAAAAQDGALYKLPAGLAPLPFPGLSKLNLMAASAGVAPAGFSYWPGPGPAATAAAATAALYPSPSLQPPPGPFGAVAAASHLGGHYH
# Method in brief: (§1)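 Human transcription factors were made in yeast as GST fusions, captured on glutathione beads and barcoded with DNA. With a tag-only sample included, the pool was incubated with 200 nmole of a random double-stranded 16-mer DNA library in Tris/NaCl/DTT/glycerol buffer at room temperature for 30 min, then crosslinked with 0.1% formaldehyde after washing, ligated by proximity, amplified and sequenced. For binding signal, each hexamer's read frequency for a factor is divided by its frequency for the tag-only sample.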
# [2] = molecular target: ETV5 (Homo sapiens, UniProt P41161 1-510); conditions: protein: recombinant; tags: N-terminal GST; dsDNA, one strand shown
# Chain of ETV5 (P41161 whole entry): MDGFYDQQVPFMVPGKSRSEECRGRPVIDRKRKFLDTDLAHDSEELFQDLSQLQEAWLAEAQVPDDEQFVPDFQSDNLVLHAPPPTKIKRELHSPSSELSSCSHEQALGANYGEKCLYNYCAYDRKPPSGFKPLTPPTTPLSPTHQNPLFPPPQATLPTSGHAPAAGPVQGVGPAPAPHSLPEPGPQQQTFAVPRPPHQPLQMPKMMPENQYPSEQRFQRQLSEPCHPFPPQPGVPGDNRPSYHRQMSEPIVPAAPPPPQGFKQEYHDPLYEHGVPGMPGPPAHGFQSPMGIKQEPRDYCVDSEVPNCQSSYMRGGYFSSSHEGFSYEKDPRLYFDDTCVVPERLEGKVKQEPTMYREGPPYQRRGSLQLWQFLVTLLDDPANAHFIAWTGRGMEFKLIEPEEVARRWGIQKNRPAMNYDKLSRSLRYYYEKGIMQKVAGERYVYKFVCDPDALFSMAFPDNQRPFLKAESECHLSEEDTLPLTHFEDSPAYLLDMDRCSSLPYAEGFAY
# Method in brief: as §1
# [3] = molecular target: HSF1 (Homo sapiens, UniProt Q00613 1-529); conditions: protein: recombinant; tags: N-terminal GST; chain copies: 3; dsDNA, one strand shown
# Chain of HSF1 (Q00613 whole entry): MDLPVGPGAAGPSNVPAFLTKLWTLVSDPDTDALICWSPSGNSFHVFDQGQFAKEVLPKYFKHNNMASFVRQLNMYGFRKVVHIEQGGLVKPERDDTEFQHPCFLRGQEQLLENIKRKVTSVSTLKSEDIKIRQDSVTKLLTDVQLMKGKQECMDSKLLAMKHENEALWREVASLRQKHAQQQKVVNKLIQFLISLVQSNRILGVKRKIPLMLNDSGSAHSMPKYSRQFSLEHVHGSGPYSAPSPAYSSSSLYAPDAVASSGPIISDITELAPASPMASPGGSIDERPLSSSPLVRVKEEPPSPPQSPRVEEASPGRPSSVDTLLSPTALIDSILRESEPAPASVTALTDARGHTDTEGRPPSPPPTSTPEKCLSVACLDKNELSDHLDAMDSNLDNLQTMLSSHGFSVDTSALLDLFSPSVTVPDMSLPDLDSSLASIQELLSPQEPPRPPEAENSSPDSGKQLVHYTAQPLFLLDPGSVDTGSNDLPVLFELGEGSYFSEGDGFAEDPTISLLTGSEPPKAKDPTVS
# Method in brief: as §1
# [4] = molecular target: T2, SPIC (Homo sapiens, UniProt Q8N5J4 1-248); conditions: protein: recombinant; tags: N-terminal GST; dsDNA, one strand shown
# T2 sequence: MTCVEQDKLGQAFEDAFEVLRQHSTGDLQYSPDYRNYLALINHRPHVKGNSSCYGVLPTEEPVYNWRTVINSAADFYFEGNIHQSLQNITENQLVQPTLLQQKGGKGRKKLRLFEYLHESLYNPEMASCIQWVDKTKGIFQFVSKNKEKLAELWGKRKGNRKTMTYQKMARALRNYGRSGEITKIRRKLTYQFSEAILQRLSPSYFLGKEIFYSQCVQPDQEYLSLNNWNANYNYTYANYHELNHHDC
# Method in brief: as §1
# [5] = molecular target: ELF4 (Homo sapiens, UniProt Q99607 1-663); conditions: protein: recombinant; tags: N-terminal GST; dsDNA, one strand shown
# Chain of ELF4 (Q99607 whole entry): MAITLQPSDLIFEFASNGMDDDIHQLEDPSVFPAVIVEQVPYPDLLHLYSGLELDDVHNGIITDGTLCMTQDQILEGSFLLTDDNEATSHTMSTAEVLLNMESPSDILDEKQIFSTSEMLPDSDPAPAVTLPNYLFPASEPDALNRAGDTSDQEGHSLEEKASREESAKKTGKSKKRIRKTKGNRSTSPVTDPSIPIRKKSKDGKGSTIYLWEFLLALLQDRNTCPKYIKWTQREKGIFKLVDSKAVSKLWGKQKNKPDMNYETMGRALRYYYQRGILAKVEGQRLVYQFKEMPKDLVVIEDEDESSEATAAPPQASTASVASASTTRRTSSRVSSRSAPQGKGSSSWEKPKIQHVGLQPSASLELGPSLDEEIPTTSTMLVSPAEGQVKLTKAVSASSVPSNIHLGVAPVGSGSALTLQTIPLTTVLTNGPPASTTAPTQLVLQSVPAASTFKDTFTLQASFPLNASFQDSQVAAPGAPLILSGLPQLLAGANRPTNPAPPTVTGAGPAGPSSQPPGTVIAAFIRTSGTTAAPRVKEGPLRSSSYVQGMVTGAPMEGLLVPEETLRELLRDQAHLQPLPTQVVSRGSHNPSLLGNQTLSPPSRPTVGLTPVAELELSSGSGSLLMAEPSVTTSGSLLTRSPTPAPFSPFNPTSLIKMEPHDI
# Method in brief: as §1
# [6] = molecular target: T3, ELK4 (Homo sapiens, UniProt P28324-2 1-405); conditions: protein: recombinant; tags: N-terminal GST; dsDNA, one strand shown
# T3 sequence: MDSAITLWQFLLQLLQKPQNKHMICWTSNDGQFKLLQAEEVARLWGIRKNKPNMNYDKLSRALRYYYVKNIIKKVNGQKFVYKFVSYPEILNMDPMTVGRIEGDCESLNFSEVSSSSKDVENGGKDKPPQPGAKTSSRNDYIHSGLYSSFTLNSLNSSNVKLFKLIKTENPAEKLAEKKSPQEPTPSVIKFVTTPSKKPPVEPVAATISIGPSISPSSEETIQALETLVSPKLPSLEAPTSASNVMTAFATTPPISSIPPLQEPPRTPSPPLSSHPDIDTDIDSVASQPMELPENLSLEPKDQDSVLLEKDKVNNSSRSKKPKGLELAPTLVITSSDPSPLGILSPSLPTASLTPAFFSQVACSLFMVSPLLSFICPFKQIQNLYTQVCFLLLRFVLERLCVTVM
# Method in brief: as §1
# [7] = molecular target: T4, ETV2 (Homo sapiens, UniProt O00321 1-342); conditions: protein: recombinant; tags: N-terminal GST; dsDNA, one strand shown
# T4 sequence: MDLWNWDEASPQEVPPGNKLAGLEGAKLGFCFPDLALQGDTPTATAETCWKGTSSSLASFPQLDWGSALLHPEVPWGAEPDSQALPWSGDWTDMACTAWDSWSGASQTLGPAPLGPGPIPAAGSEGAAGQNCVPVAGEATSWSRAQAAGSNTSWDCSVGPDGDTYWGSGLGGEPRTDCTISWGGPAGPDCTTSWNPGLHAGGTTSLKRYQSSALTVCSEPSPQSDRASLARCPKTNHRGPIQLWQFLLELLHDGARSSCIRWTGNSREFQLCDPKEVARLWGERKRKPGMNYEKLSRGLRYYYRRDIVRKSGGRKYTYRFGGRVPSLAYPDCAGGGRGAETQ
# Method in brief: as §1
# [8] = molecular target: T5, ELF3 (Homo sapiens, UniProt P78545 1-371); conditions: protein: recombinant; tags: N-terminal GST; dsDNA, one strand shown
# T5 sequence: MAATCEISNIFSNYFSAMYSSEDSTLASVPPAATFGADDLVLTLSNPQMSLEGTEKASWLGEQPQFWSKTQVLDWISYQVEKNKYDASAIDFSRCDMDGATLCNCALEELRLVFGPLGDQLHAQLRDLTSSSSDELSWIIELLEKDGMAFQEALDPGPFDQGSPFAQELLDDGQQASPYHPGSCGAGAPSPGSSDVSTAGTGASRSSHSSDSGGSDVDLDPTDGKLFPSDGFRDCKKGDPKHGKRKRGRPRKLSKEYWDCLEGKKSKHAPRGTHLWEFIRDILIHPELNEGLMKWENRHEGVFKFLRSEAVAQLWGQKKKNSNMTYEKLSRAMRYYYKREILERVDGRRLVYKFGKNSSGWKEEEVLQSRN
# Method in brief: as §1
# [9] = molecular target: CRX (Homo sapiens, UniProt O43186 1-299); conditions: protein: recombinant; tags: N-terminal GST; dsDNA, one strand shown
# Chain of CRX (O43186 whole entry): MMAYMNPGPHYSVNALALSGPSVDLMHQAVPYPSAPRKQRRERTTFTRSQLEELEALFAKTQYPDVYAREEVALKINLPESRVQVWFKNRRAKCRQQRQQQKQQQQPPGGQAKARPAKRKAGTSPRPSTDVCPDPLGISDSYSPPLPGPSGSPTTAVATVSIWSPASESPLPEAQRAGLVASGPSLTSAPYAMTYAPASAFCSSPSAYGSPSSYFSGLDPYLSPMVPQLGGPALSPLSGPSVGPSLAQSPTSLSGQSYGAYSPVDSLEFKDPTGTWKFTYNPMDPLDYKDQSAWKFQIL
# Method in brief: as §1
# [10] = molecular target: ETV1 (Homo sapiens, UniProt P50549 1-477); conditions: protein: recombinant; tags: N-terminal GST; dsDNA, one strand shown
# Chain of ETV1 (P50549 whole entry): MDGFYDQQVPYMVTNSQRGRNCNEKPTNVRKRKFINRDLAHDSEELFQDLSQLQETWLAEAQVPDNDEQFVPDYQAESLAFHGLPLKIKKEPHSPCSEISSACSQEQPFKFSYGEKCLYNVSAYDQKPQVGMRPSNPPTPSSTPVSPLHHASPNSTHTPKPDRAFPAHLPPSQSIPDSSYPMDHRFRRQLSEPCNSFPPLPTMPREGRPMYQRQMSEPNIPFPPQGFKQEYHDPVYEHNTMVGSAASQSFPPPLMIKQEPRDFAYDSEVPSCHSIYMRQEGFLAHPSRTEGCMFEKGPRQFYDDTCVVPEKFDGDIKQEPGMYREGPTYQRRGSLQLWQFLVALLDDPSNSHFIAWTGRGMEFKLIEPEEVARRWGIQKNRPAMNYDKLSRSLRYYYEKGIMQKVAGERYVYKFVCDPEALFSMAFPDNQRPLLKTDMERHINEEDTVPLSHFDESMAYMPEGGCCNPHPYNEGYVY
# Method in brief: as §1
# [11] = molecular target: T6, ERF (Homo sapiens, UniProt P50548 1-548); conditions: protein: recombinant; tags: N-terminal GST; dsDNA, one strand shown
# T6 sequence: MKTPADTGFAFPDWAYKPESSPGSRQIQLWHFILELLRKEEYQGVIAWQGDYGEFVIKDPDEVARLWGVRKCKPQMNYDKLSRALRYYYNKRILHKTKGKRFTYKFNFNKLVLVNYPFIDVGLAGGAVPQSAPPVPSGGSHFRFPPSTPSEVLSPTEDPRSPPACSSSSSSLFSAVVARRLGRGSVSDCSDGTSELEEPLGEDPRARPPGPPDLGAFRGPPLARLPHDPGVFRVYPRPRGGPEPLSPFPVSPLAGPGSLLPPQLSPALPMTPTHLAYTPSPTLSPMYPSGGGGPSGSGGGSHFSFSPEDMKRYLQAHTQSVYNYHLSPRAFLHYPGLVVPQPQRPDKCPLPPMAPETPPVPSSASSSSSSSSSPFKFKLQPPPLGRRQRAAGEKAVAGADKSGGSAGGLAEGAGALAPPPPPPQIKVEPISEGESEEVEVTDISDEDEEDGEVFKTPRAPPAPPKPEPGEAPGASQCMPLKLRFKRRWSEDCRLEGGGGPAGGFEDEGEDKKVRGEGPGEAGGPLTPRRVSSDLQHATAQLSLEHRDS
# Method in brief: as §1
# [12] = molecular target: T7, ETV3L (Homo sapiens, UniProt Q6ZN32 1-361); conditions: protein: recombinant; tags: N-terminal GST; dsDNA, one strand shown
# T7 sequence: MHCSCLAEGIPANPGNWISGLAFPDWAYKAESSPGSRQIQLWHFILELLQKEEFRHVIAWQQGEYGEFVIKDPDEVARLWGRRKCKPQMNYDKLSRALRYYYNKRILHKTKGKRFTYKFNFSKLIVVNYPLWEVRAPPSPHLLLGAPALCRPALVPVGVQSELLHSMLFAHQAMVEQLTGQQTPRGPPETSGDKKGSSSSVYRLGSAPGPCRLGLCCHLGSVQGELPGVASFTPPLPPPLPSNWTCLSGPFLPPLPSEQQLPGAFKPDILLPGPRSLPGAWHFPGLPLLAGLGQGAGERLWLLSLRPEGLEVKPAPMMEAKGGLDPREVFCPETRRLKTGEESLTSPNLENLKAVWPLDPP
# Method in brief: as §1
# [13] = molecular target: T8, ETS2 (Homo sapiens, UniProt P15036 1-469); conditions: protein: recombinant; tags: N-terminal GST; dsDNA, one strand shown
# T8 sequence: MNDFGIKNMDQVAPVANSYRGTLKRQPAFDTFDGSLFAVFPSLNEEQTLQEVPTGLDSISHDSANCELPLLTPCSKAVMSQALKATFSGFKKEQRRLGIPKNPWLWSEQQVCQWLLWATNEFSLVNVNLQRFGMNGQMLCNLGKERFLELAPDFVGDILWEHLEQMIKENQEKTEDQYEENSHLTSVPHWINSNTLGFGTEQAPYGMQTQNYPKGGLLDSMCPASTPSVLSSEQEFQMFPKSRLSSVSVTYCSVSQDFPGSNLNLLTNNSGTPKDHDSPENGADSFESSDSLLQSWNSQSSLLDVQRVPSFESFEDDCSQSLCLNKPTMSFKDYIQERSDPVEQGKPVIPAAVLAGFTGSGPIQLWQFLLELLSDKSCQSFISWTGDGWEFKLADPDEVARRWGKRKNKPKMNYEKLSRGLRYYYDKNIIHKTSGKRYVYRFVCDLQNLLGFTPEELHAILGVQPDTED
# Method in brief: as §1
# [14] = molecular target: T9, SPDEF (Homo sapiens, UniProt O95238 1-335); conditions: protein: recombinant; tags: N-terminal GST; dsDNA, one strand shown
# T9 sequence: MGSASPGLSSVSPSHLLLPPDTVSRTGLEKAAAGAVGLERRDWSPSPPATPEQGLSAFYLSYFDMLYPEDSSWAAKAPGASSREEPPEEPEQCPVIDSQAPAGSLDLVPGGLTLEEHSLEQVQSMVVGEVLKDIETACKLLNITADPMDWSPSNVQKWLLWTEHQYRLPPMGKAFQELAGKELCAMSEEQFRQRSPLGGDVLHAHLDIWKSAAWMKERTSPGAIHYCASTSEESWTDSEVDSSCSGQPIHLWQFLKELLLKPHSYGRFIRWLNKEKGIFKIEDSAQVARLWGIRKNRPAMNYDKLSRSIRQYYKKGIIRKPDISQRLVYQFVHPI
# Method in brief: as §1
# [15] = molecular target: T10, ETV7 (Homo sapiens, UniProt Q9Y603 1-341); conditions: protein: recombinant; tags: N-terminal GST; dsDNA, one strand shown
# T10 sequence: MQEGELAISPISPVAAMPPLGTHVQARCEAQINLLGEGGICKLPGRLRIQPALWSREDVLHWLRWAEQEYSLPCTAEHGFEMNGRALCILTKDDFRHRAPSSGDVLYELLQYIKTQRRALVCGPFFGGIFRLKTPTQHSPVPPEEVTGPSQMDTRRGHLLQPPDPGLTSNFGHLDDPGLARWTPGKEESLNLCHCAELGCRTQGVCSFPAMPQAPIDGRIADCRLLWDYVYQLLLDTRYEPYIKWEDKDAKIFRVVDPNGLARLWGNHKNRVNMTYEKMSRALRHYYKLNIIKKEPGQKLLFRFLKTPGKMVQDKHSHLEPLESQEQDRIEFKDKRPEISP
# Method in brief: as §1
# [16] = molecular target: T11, ELF5 (Homo sapiens, UniProt Q9UKW6-2 1-255); conditions: protein: recombinant; tags: N-terminal GST; dsDNA, one strand shown
# T11 sequence: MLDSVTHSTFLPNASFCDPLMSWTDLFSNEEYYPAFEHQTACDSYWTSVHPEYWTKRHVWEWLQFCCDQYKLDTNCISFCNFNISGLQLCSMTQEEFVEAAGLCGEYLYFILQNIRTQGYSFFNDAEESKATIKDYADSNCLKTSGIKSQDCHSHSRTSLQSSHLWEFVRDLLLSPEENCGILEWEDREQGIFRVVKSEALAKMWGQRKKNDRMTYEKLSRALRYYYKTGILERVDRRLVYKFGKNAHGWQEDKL
# Method in brief: as §1
# [17] = molecular target: T12, ETV3 (Homo sapiens, UniProt P41162-2 1-143); conditions: protein: recombinant; tags: N-terminal GST; dsDNA, one strand shown
# T12 sequence: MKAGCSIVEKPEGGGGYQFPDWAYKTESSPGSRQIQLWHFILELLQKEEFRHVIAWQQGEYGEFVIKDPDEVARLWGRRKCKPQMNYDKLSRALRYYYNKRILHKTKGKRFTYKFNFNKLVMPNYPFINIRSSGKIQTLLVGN
# Method in brief: as §1
# [18] = molecular target: ETV6 (Homo sapiens, UniProt P41212 1-452); conditions: protein: recombinant; tags: N-terminal GST; dsDNA, one strand shown
# Chain of ETV6 (P41212 whole entry): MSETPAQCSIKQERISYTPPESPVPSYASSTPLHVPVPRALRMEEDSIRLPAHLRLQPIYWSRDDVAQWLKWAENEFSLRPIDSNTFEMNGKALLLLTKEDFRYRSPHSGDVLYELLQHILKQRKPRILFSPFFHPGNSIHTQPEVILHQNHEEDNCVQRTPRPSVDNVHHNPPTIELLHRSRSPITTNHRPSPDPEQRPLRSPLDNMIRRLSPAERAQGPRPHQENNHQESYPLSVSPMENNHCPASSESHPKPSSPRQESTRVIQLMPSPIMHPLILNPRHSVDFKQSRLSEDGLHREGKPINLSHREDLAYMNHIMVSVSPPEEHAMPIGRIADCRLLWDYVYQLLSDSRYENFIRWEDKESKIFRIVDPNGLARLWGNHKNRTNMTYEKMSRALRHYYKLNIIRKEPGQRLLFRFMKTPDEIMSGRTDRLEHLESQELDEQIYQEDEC
# Method in brief: as §1
sequence,measurement,setting,value
TCCAAG,binding signal,[1],"1.03 fold enrichment (6-mer frequency, TF over GST control)"
same,binding signal,[2],"1.07 fold enrichment (6-mer frequency, TF over GST control)"
same,binding signal,[3],"1.23 fold enrichment (6-mer frequency, TF over GST control)"
same,binding signal,[4],"1.11 fold enrichment (6-mer frequency, TF over GST control)"
same,binding signal,[5],"1.07 fold enrichment (6-mer frequency, TF over GST control)"
same,binding signal,[6],"1.04 fold enrichment (6-mer frequency, TF over GST control)"
same,binding signal,[7],"1.19 fold enrichment (6-mer frequency, TF over GST control)"
same,binding signal,[8],"1.11 fold enrichment (6-mer frequency, TF over GST control)"
same,binding signal,[9],"1.2 fold enrichment (6-mer frequency, TF over GST control)"
same,binding signal,[10],"1.13 fold enrichment (6-mer frequency, TF over GST control)"
same,binding signal,[11],"1.03 fold enrichment (6-mer frequency, TF over GST control)"
same,binding signal,[12],"1.06 fold enrichment (6-mer frequency, TF over GST control)"
same,binding signal,[13],"1.13 fold enrichment (6-mer frequency, TF over GST control)"
same,binding signal,[14],"1.17 fold enrichment (6-mer frequency, TF over GST control)"
same,binding signal,[15],"1.07 fold enrichment (6-mer frequency, TF over GST control)"
same,binding signal,[16],"1.07 fold enrichment (6-mer frequency, TF over GST control)"
same,binding signal,[17],"1.06 fold enrichment (6-mer frequency, TF over GST control)"
same,binding signal,[18],"1.03 fold enrichment (6-mer frequency, TF over GST control)"
